Measured values as given in PubChem BioAssay AID1117353 (Cheminformatics & Chemogenomics Research Group (CCRG), …, 2015).
Unmarked numbers belong to inactive results. The source made the active and inactive calls. Cut-off read from the data, not from the text of the source: active = inhibition above about 50%; inactive = the rest.

The molecules below were run against Vascular endothelial growth factor receptor 2 (Homo sapiens) (UniProt P35968) (assay: VEGFR2 inhibitors, primary assay, biochemical, Homo sapiens, LANCE Ultra TR-FRET, NPC library (AID 1117353)). Details: LANCE Ultra TR-FRET kinase assay; at 20 µM (top of the series).
Sequence of Vascular endothelial growth factor receptor 2 (Homo sapiens) (P35968 whole entry, looked up): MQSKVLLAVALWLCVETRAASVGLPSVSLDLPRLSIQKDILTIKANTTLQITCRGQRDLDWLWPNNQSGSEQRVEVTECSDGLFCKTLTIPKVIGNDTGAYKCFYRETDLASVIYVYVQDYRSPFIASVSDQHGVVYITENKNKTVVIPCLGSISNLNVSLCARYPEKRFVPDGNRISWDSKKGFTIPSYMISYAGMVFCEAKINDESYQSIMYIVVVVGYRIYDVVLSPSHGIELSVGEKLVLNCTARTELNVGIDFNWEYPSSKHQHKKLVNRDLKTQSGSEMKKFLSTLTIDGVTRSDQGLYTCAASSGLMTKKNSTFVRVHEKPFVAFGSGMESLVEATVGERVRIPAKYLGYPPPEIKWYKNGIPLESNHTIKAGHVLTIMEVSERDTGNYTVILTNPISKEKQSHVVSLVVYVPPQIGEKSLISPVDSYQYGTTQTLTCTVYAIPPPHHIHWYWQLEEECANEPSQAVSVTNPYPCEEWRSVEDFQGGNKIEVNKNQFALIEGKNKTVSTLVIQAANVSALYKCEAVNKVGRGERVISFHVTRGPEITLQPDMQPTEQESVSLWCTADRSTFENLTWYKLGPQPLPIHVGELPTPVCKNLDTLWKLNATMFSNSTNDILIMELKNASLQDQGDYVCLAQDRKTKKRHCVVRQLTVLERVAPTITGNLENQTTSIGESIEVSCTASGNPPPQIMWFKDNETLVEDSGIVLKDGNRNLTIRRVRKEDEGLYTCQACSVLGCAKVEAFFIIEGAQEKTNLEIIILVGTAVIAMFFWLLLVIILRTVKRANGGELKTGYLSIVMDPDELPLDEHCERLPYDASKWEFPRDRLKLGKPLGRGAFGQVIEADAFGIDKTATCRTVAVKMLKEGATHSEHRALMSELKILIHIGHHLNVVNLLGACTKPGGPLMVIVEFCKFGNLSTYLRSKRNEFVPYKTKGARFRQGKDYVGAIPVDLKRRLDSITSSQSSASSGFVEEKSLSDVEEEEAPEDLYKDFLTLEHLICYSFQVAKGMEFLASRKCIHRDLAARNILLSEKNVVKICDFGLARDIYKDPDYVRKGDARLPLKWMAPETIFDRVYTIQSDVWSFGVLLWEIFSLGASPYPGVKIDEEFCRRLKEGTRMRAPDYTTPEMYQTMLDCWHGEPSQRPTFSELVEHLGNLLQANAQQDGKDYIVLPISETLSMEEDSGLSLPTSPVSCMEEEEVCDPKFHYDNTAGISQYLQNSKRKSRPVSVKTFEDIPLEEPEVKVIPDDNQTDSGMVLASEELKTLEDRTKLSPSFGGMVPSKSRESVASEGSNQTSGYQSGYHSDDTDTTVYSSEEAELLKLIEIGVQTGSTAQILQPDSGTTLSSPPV

| Compound | inhibition |
| --- | --- |
| C[C@@]12C(=O)OC(=O)[C@]1(C)C1CCC2O1 | -15.1% |
| CC[C@]1(O)C[C@H]2CN(CCc3c([nH]c4ccccc34)[C@@](C(=O)OC)(c3cc4c(cc3OC)N(C=O)[C@H]3[C@@](O)(C(=O)OC)[C@H](OC(C)=O)[C@]5(CC)C=CCN6CC[C@]43[C@@H]65)C2)C1 | -11.3% |
| CCCSc1ccc2nc(NC(=O)OC)[nH]c2c1 | -6.58% |
| Cc1ccc2nc(N)[nH]c(=O)c2c1Sc1ccncc1 | -56.2% |
| COC(=O)c1nc(Cl)c(Cl)nc1N | 6.09% |
| CC(C)C[C@H](NC(=O)[C@H](CCc1ccccc1)NC(=O)CN1CCOCC1)C(=O)N[C@@H](Cc1ccccc1)C(=O)N[C@@H](CC(C)C)C(=O)[C@@]1(C)CO1 | 21.4% |
| CCCCCCNC(=O)n1cc(F)c(=O)[nH]c1=O | -15.1% |
| C=CC(=O)Nc1cc2c(Nc3ccc(F)c(Cl)c3)ncnc2cc1OCCCN1CCOCC1 | 98.7% (active) |
| O=c1[nH]c(=O)n([C@H]2C[C@H](O)[C@@H](CO)O2)cc1F | -21.7% |
| CC(C)(C)C(=O)OCOP(=O)(COCCn1cnc2c(N)ncnc21)OCOC(=O)C(C)(C)C | -10.9% |
| O=C(CCCCCCC(=O)Nc1ccccc1)NO | -32.6% |
| COc1cc2c(c(OC)c1OC)-c1ccc(OC)c(=O)cc1[C@@H](NC(C)=O)CC2 | -20.7% |
| COc1cc([C@@H]2c3cc4c(cc3[C@H](O)[C@H]3COC(=O)[C@H]23)OCO4)cc(OC)c1OC | 28.2% |
| Cc1cc(=O)c2c(O)c3c(O)cc(=O)c4c3c3c(cc(O)c1c23)C(C)(C)C=4O | 22.3% |
| COc1cc2nc(N3CCN(C(=O)c4ccco4)CC3)nc(N)c2cc1OC | -41.4% |
| CC[C@@H]([C@H](C)O)n1ncn(-c2ccc(N3CCN(c4ccc(OC[C@@H]5CO[C@@](Cn6cncn6)(c6ccc(F)cc6F)C5)cc4)CC3)cc2)c1=O | 22.9% |
| CCc1nc(N)nc(N)c1-c1ccc(Cl)cc1 | 17% |
| NC(=NCCCCCCN=C(N)/N=C(\N)Nc1ccc(Cl)cc1)/N=C(\N)Nc1ccc(Cl)cc1 | -1.66% |
| O=c1c(-c2ccccc2)c1-c1ccccc1 | 28.3% |

| Compound | inhibition |
| --- | --- |
| Oc1c(Cl)cc(Cl)cc1Sc1cc(Cl)cc(Cl)c1O | 60.4% (active) |
| Cc1cc(C)c(/C=C2\C(=O)Nc3ccccc32)[nH]1 | 98.7% (active) |
| COC(=O)Nc1nc2ccc(C(=O)c3cccs3)cc2[nH]1 | 60% (active) |
| CC(=O)Oc1ccc(C2(c3ccc(OC(C)=O)cc3)Oc3ccccc3NC2=O)cc1 | -14.8% |
| Cc1nc(N)nc(N)c1-c1ccc(Cl)c(Cl)c1 | -0.1% |
| Oc1c(I)cc(I)c2cccnc12 | 0.24% |
| COC(=O)Nc1nc2ccc(Sc3ccccc3)cc2[nH]1 | 6% |
| O=[N+]([O-])c1ccc(O)c2ncccc12 | 11.1% |
| Cc1cc(C2CCCCC2)n(O)c(=O)c1 | 4.72% |
| COC(=O)Nc1nc2ccc(S(=O)c3ccccc3)cc2[nH]1 (configuration not stated) | 8.1% |
| CCN(CC)CCOc1ccc(/C(=C(\Cl)c2ccccc2)c2ccccc2)cc1 | -7.53% |
| CCCCC1C(=O)N(c2ccccc2)N(c2ccc(O)cc2)C1=O (configuration not stated) | 29.1% |
| O=C(NOCC1CC1)c1ccc(F)c(F)c1Nc1ccc(I)cc1Cl | 12.4% |
| CCCCCCCCCCCCCC[N+](C)(C)C | 11.2% |
| Cn1cnc([N+](=O)[O-])c1Sc1ncnc2nc[nH]c12 | -18.2% |
| COC(=O)[C@H]1[C@H]2C[C@@H]3c4[nH]c5cc(OC)ccc5c4CCN3C[C@H]2C[C@@H](OC(=O)/C=C/c2ccc(O)c(OC)c2)[C@@H]1OC | 16.4% |
| O=c1[nH]c(=O)n([C@H]2C[C@H](O)[C@@H](CO)O2)cc1C(F)(F)F | -17.7% |
| O=C1c2c(O)ccc(O)c2C(=O)c2c(NCCNCCO)ccc(NCCNCCO)c21 | -38% |
